This note sets out measurements from PubChem BioAssay.

Several values for one entry are separate records, joined by “and”; a condition that tells them apart may be missing. Equal values may be shown once. Where a structure was tested more than once in an assay, its records may differ in their call. Activity calls are given as the source filed them.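 How the source made its calls, unless noted: active means compounds whose cell count with miR-34 switched on is under 0.7 times the count with it off; inactive means the rest.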 Where a SMILES comes first, the peptide text is derived from it.

Experiment [1] is described as follows: viability loss with induced miR-34 in A549 – imaging, A549 dox-inducible miR-34, nuclei and caspase counts, primary screen (AID 1347080). To be noted: A549 miR-34 inducible, Hoechst nuclei count, 48 h.
Experiment [2] can be described thus: MELAS cybrid and Rieske KO viability enhancers – cell-based, MELAS cybrids, Rieske KO mouse fibroblasts, CellTiter-Glo, primary screen (AID 1508586;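 active means mean z-score across replicates of 1.96 or higher in either the MELAS or the Rieske mutant cell line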;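 further: z relative to plate mean and SD of compound and empty wells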). To be noted: low glucose. (In general: In ATP-based viability assays light output follows the ATP content of the culture.)
Where [3] appears, read: stronger effect = lower value, cell number ratio, induced over uninduced.
The mark [4] stands for this setting: measured here: relative caspase fold change +Dox/-Dox.
[5] abbreviates: measured here: total cells with miR-34 induction, stronger effect = lower value.
Where [6] appears, read: measured here: total cells without miR-34 induction.
Setting [7] is: MELAS cybrid survival, CellTiter-Glo 48 h, stronger effect = higher value.
The mark [8] stands for this setting: Rieske KO mouse fibroblast survival, CellTiter-Glo 72 h.
Further: test concentration not given here.

Turning to `CC(C)(CO)c1cc2cc(NC(=O)C3(c4ccc5c(c4)OC(F)(F)O5)CC3)c(F)cc2n1CC(O)CO` (configuration not stated), the fold change in experiment [1] (setting [3]) was 0.912 (inactive); in experiment [1] (setting [4]), 1.56. The values for the cell count in experiment [1] (setting [5]) and in experiment [1] (setting [6]) were 8420 and 9220, respectively. For the same compound, the values for the z-score in experiment [2] (setting [7]) and in experiment [2] (setting [8]) were -0.252 (inactive) and -0.139, respectively.
On to `O=C(O)C(S)=Cc1c[nH]c2ccc(F)cc12`, for which the fold change was 0.952 (inactive) in experiment [1] (setting [3]) and 0.47 in experiment [1] (setting [4]). Moreover, the figures for the cell count in experiment [1] (setting [5]) and in experiment [1] (setting [6]) were 7180 and 7550, respectively. The figures for the z-score in experiment [2] (setting [7]) and in experiment [2] (setting [8]) were -0.325 (inactive) and -0.491, respectively.
For `CCC(C)C(=O)OC1CCC=C2C=CC(C)C(CCC3CC(O)CC(=O)O3)[C@H]21` (some centres not stated), the fold change in experiment [1] (setting [3]) is 0.904 (inactive); in experiment [1] (setting [4]), 0.982. In addition, the cell count in experiment [1] (setting [5]) came to 4680; in experiment [1] (setting [6]) it was 5180. The z-score in experiment [2] (setting [7]) was -0.482 (inactive); in experiment [2] (setting [8]) it was -0.195.
With `CC1(C)O[C@@H]2C[C@H]3[C@@H]4C[C@@H](F)C5=CC(=O)C=C[C@]5(C)[C@]4(F)C(O)C[C@]3(C)[C@@]2(C(=O)CO)O1` (some centres not stated), the figures for the fold change in experiment [1] (setting [3]) and in experiment [1] (setting [4]) were 0.861 (inactive) and 0.94, respectively. The cell count in experiment [1] (setting [5]) came to 5980; in experiment [1] (setting [6]) it was 6950. The figures for the z-score in experiment [2] (setting [7]) and in experiment [2] (setting [8]) were -0.367 (inactive) and -0.28, respectively.
Take `COc1cccc2c1C(=O)c1c(O)c3c(c(O)c1C2=O)C[C@@](O)(C(=O)CO)CC3O[C@H]1CC(N)C(O)C(C)O1` (some centres not stated): the fold change is 0.879 (inactive) and 1.08 (inactive) in experiment [1] (setting [3]); 1.03 and 0.95 in experiment [1] (setting [4]). The cell count in experiment [1] (setting [5]) is 1470 and 1780; in experiment [1] (setting [6]), 1680 and 1650. Besides, the z-score was 5.38 (active) and -0.136 (inactive) in experiment [2] (setting [7]); 4.45 and -2.31 in experiment [2] (setting [8]).
As for `O=C(c1ccc(F)cc1)N1CCCC(c2nc(-c3ccc(F)cc3)no2)C1` (configuration not stated), the values for the fold change in experiment [1] (setting [3]) and in experiment [1] (setting [4]) were 0.877 (inactive) and 0.718, respectively. Moreover, the cell count was 8270 in experiment [1] (setting [5]) and 9420 in experiment [1] (setting [6]). Further, the z-score in experiment [2] (setting [7]) was -0.287 (inactive); in experiment [2] (setting [8]) it was -0.496.
With `CC1(C)S[C@@H]2C(NC(=O)C(C(=O)O)c3ccccc3)C(=O)N2C1C(=O)O` (some centres not stated), the fold change in experiment [1] (setting [3]) was 0.89 (inactive); in experiment [1] (setting [4]), 0.816. For the same compound, the cell count in experiment [1] (setting [5]) came to 8430; in experiment [1] (setting [6]) it was 9470. Moreover, the z-score was -0.386 (inactive) in experiment [2] (setting [7]) and -0.157 in experiment [2] (setting [8]).
As to `CC(=O)c1cc([N+](=O)[O-])c(Sc2ccc(F)cc2F)s1`, the fold change in experiment [1] (setting [3]) was 0.898 (inactive); in experiment [1] (setting [4]), 0.374. The values for the cell count in experiment [1] (setting [5]) and in experiment [1] (setting [6]) were 8140 and 9060, respectively. Also, the z-score in experiment [2] (setting [7]) was -0.42 (inactive); in experiment [2] (setting [8]), 0.533.
Regarding `OCC1OC(OCCc2ccc(O)cc2)C(O)C(O)C1O` (configuration not stated), the fold change in experiment [1] (setting [3]) is 0.962 (inactive); in experiment [1] (setting [4]), 0.762. The cell count in experiment [1] (setting [5]) is 10000; in experiment [1] (setting [6]) it was 10400. Besides, the figures for the z-score in experiment [2] (setting [7]) and in experiment [2] (setting [8]) were -0.35 (inactive) and 0.467, respectively.
For the compound `Cc1ccc(S(=O)(=O)n2c(N)nc3ccccc32)cc1`, the fold change was 1.01 (inactive) in experiment [1] (setting [3]) and 0.588 in experiment [1] (setting [4]). In addition, the figures for the cell count in experiment [1] (setting [5]) and in experiment [1] (setting [6]) were 6490 and 6440, respectively. Further, the z-score in experiment [2] (setting [7]) was -0.425 (inactive); in experiment [2] (setting [8]) it was -0.074.
`CC(=O)Nc1nc2c(Oc3cc(-c4ccc(C(F)(F)F)cc4)ncn3)cccc2s1`: the results for the fold change in experiment [1] (setting [3]) and in experiment [1] (setting [4]) were 0.981 (inactive) and 0.45, respectively. The cell count in experiment [1] (setting [5]) was 8510; in experiment [1] (setting [6]), 8670. Besides, the z-score in experiment [2] (setting [7]) is -0.457 (inactive); in experiment [2] (setting [8]), -0.29.
Take `Cc1ccc(NCCCc2ccccc2)c(N)c1`: the fold change in experiment [1] (setting [3]) is 0.882 (inactive); in experiment [1] (setting [4]), 0.496. Also, the figures for the cell count in experiment [1] (setting [5]) and in experiment [1] (setting [6]) were 7500 and 8510, respectively. Further, the z-score was -0.425 (inactive) in experiment [2] (setting [7]) and 0.263 in experiment [2] (setting [8]).
As to `Cc1cnc(NC(=O)Nc2cc(Br)c(C)cc2OCC2CNCCO2)cn1` (configuration not stated), the figures for the fold change in experiment [1] (setting [3]) and in experiment [1] (setting [4]) were 1.11 (inactive) and 0.742, respectively. Also, the cell count in experiment [1] (setting [5]) turned out to be 1910; in experiment [1] (setting [6]), 1730. In addition, the z-score is 0.916 (inactive) in experiment [2] (setting [7]) and -0.0359 in experiment [2] (setting [8]).
On to `COc1c(O)cc2c(c1O)[C@@H]1OC(CO)C(O)C(O)[C@H]1OC2=O` (some centres not stated), for which the fold change in experiment [1] (setting [3]) was 0.888 (inactive); in experiment [1] (setting [4]), 1.9. Further, the cell count in experiment [1] (setting [5]) was determined as 8260; in experiment [1] (setting [6]) it was 9300. Besides, the z-score is -0.313 (inactive) in experiment [2] (setting [7]) and 0.533 in experiment [2] (setting [8]).
For `Cc1ccc(C2OC(CO)C(O)C(O)C2O)cc1Cc1ccc(-c2ccc(F)cc2)s1` (configuration not stated), the figures for the fold change in experiment [1] (setting [3]) and in experiment [1] (setting [4]) were 0.902 (inactive) and 0.772, respectively. Moreover, the cell count amounted to 9160 in experiment [1] (setting [5]) and 10100 in experiment [1] (setting [6]). The z-score in experiment [2] (setting [7]) is -0.448 (inactive); in experiment [2] (setting [8]), 0.478.
For `Cc1ccc(Cl)cc1N(CC(=O)Nc1c(F)cccc1F)S(C)(=O)=O`, the fold change was 0.888 (inactive) in experiment [1] (setting [3]) and 0.518 in experiment [1] (setting [4]). Moreover, the cell count in experiment [1] (setting [5]) came to 8090; in experiment [1] (setting [6]), 9110. The z-score in experiment [2] (setting [7]) is -0.403 (inactive); in experiment [2] (setting [8]), 0.642.
As for `CC1(C)SC2C(NC(=O)C(C(=O)O)c3ccsc3)C(=O)N2C1C(=O)O` (configuration not stated), the fold change in experiment [1] (setting [3]) is 0.763 (inactive); in experiment [1] (setting [4]), 0.814. Besides, the cell count came to 7330 in experiment [1] (setting [5]) and 9600 in experiment [1] (setting [6]). Also, the z-score in experiment [2] (setting [7]) was -0.203 (inactive); in experiment [2] (setting [8]) it was -0.146.
As for `COC(=O)C(Cc1ccccc1)NC(=O)C(N)CC(=O)O` (stereo not drawn) (H-Asp-Phe-OMe; configuration not given here), the fold change is 0.938 (inactive) in experiment [1] (setting [3]) and 0.532 in experiment [1] (setting [4]). Also, the cell count in experiment [1] (setting [5]) was 8220; in experiment [1] (setting [6]) it was 8770. Further, the figures for the z-score in experiment [2] (setting [7]) and in experiment [2] (setting [8]) were -0.285 (inactive) and -0.555, respectively.
`Cc1cc(CS(=O)(=O)c2ccccc2)cc(OCc2ccc(CN3CCCC3CO)cc2)c1` (configuration not stated): the fold change in experiment [1] (setting [3]) was 0.932 (inactive); in experiment [1] (setting [4]) it was 0.28. Also, the cell count in experiment [1] (setting [5]) amounted to 7820; in experiment [1] (setting [6]), 8380. Besides, the z-score in experiment [2] (setting [7]) is 0.0407 (inactive); in experiment [2] (setting [8]) it was 0.831.
On to `CCC(=C(CC)c1ccc(O)cc1)c1ccc(O)cc1`, for which the fold change was 0.852 (inactive) in experiment [1] (setting [3]) and 1.22 in experiment [1] (setting [4]). In addition, the cell count stood at 7280 in experiment [1] (setting [5]) and 8550 in experiment [1] (setting [6]). For the same compound, the z-score in experiment [2] (setting [7]) is -0.347 (inactive); in experiment [2] (setting [8]), 0.452.
For the compound `CCC(=O)O[C@@]1(C(=O)CCl)[C@@H](C)C[C@H]2[C@@H]3CCC4=CC(=O)C=C[C@]4(C)[C@]3(F)[C@H](O)C[C@@]21C`, the values for the fold change in experiment [1] (setting [3]) and in experiment [1] (setting [4]) were 0.838 (inactive) and 0.869, respectively. Also, the cell count worked out at 5560 in experiment [1] (setting [5]) and 6630 in experiment [1] (setting [6]). For the same compound, the z-score in experiment [2] (setting [7]) is -0.516 (inactive); in experiment [2] (setting [8]), -0.656.
Take `Cc1ccc(C(=O)N(CCCN)C(c2nc3cc(Cl)ccc3c(=O)n2Cc2ccccc2)C(C)C)cc1` (configuration not stated): the fold change in experiment [1] (setting [3]) was 0.993 (inactive); in experiment [1] (setting [4]) it was 0.877. Also, the cell count in experiment [1] (setting [5]) was determined as 1340; in experiment [1] (setting [6]) it was 1350. Also, the z-score in experiment [2] (setting [7]) was 0.859 (inactive); in experiment [2] (setting [8]) it was -0.608.
